# Laboratory results published in PubChem BioAssay (NCI).
# About 83,000 compounds went through this panel and 20% of them were active in at least one assay; those are over-represented in the sample as a whole.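 Compound tested at a single concentration for 48 hours in 96-well plates; a percent growth value below 10 was scored as active.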 Unmarked numbers belong to inactive results. Calls of active or inactive are those of the source.
# Experiments:
# Assay in all cases: NCI-60 one-dose screen, 48 h (100 = growth as untreated, 0 = no growth, -100 = all killed)
# Details in all cases: 10 µM unless noted
# DU-145 prostate = system: DU-145 prostate
# K-562 leukemia = system: K-562 leukemia
# MALME-3M melanoma = system: MALME-3M melanoma
# MDA-MB-231 breast = system: MDA-MB-231 breast
# RXF 393 renal = system: RXF 393 renal
# SF-268 CNS = system: SF-268 CNS
# SF-295 CNS = system: SF-295 CNS
# SF-539 CNS = system: SF-539 CNS
# UACC-257 melanoma = system: UACC-257 melanoma
# M14 melanoma = system: M14 melanoma
# HCT-15 colon = system: HCT-15 colon
# HT29 colon = system: HT29 colon
# U251 CNS = system: U251 CNS
# PC-3 prostate = system: PC-3 prostate
# SK-MEL-5 melanoma = system: SK-MEL-5 melanoma
# UACC-62 melanoma = system: UACC-62 melanoma
# LOX IMVI melanoma = system: LOX IMVI melanoma
# SK-MEL-28 melanoma = system: SK-MEL-28 melanoma
# SNB-75 CNS = system: SNB-75 CNS
# SNB-19 CNS = system: SNB-19 CNS
SMILES,growth (DU-145 prostate),growth (K-562 leukemia),growth (MALME-3M melanoma),growth (MDA-MB-231 breast),growth (RXF 393 renal),growth (SF-268 CNS),growth (SF-295 CNS),growth (SF-539 CNS),growth (UACC-257 melanoma),growth (M14 melanoma),growth (HCT-15 colon),growth (HT29 colon),growth (U251 CNS),growth (PC-3 prostate),growth (SK-MEL-5 melanoma),growth (UACC-62 melanoma),growth (LOX IMVI melanoma),growth (SK-MEL-28 melanoma),growth (SNB-75 CNS),growth (SNB-19 CNS)
COCCNC(C(=O)c1ccccc1)c1ccccc1 (centres undefined),107%,103%,102%,102%,101%,94.3%,98%,99.7%,97.6%,100%,99.6%,107%,95.1%,92.7%,96.6%,97.9%,103%,105%,,
CC1=C[S+](c2ccccc2)c2cccc3cc4ccccc4c1c23 (centres undefined),-10.8% (active),-27.2% (active),-41.2% (active),-10.4% (active),,-38.7% (active),-0.638% (active),-88.2% (active),-88.8% (active),-64.4% (active),7.56% (active),0.469% (active),-81% (active),,-86.7% (active),-85.2% (active),8.36% (active),11.5%,-91.1% (active),-93.6% (active)
CC(C)(C)NC(C1=CC(C)(C)c2ccccc2C1=O)c1ccccc1 (centres undefined),-26.2% (active),-34.8% (active),-43% (active),-1.43% (active),,-11.3% (active),37.8%,-40.7% (active),-59.3% (active),-41.5% (active),-58.7% (active),-60.2% (active),-67.7% (active),-79% (active),3.82% (active),-23.5% (active),-66% (active),-10.5% (active),16.3%,25%
O=C1c2ccccc2C(=O)c2c(NCCN=Cc3c(O)ccc4ccccc34)cccc21,51.7%,77.7%,113%,84.4%,,82.3%,65.1%,91.4%,-5.35% (active),65.8%,77%,88%,83%,84.5%,86.7%,85.8%,66.7%,117%,84%,84.9%
O=C(c1cc(-c2ccc(Cl)cc2)nc2ccccc12)N1N=C(c2ccccc2)CC1c1cc(-c2ccccc2)nn1-c1ccccc1 (centres undefined),82.7%,63.9%,86.1%,93.3%,,62.4%,64.8%,82.1%,95.1%,65.1%,56.7%,98.7%,63.8%,71.3%,78.7%,79.2%,57%,73.3%,69.2%,77.1%
Cc1[nH]n(C(=O)c2ccncc2)c(=O)c1N=Nc1ccc(S(=O)(=O)Nc2ccncn2)cc1,126%,55.3%,124%,103%,,95.5%,134%,107%,-1.41% (active),106%,112%,109%,105%,100%,106%,98.8%,93.6%,112%,93.9%,105%
Nc1c(C(=O)O)[nH]c(=O)[nH]c1=O,110%,86.9%,110%,,93.5%,98.7%,99.7%,103%,75.7%,103%,104%,92.7%,91.9%,94.4%,103%,89%,97.6%,109%,98%,104%
CC1(C)N=C(N)N=C(N)N1c1cccc(CCCCc2ccccc2)c1,31.1%,-44.7% (active),-1.54% (active),45.4%,,10.8%,3.96% (active),4.72% (active),-34.8% (active),6.98% (active),37.1%,-5.08% (active),11.5%,-30% (active),-96.7% (active),-9.07% (active),13.2%,42.6%,-5.66% (active),
